# PLAP activator: PLAP enzyme activators, biochemical, luminescence, HTS; Alkaline phosphatase, placental type (Homo sapiens), P05187; purified PLAP enzyme, luminescent substrate read-out; hits give high values; activation fold at 20 µM; hit rate 1.2% among 96,000; AID 696, 2007; in the data active = activation fold above about 2
# DAT uptake mod: changed hDAT dopamine uptake under cocaine IC80, either direction, primary screen, cocaine antagonist project, cell-based, LLC-PK1 hDAT, [14C]-dopamine uptake, MLSMR. Sodium-dependent dopamine transporter (Homo sapiens), Q01959. LLC-PK1 hDAT cells, [14C]-dopamine uptake with cocaine IC80; actives deviate in either direction. B-score at 10 µM. hit rate 1.3% among 110,000;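 active = Z score or B-score, a plate-position-corrected score, falls beyond the plate's 99.7% confidence bounds, in either direction; inactive = both scores lie inside the 99.7% bounds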;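 also: scored against the spread of the other compound wells on the same plate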
# PostGolgi ctrl: growth inhibition of yeast control strain, primary screen, counter-screen for post-Golgi transport modulator project; efflux-deficient yeast background strain, growth absorbance A615, 16 h; inhibition, % at 10 µM; hit rate 5% among 98,000
# Cav32 inh: Cav3.2 calcium influx blockers – cell-based, Fluo-4 calcium fluorescence, FDSS, MLSMR library, primary screen. Voltage-dependent T-type calcium channel subunit alpha-1H (Homo sapiens), O95180. Cav3.2-expressing cells; hits give low values. B-score at 10 µM. hit rate 4% among 100,000;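 active = single-dose well whose peak fluorescence ratio is a statistical outlier from its plate by either plate-standardised score or position-corrected B-score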
# D1 allo mod: D1 CRE-luciferase signal change, two-sided – cell-based, HEK293 D1, dopamine EC30, D1 allosteric modulator project, primary screen; D(1A) dopamine receptor (Homo sapiens), P21728; dopamine EC30 potentiation; actives deviate in either direction; B-score at 10 µM; hit rate 5.9% among 58,000;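 active = luminescence count or its row- and column-corrected plate score outside the 99.7% band of the plate's sample wells, on either side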
# PostGolgi yeast: phenotypic screen on post-Golgi transport, primary screen; post-Golgi transport phenotypic cell assay; inhibition, % at 10 µM; hit rate 0.9% among 98,000; AID 739, 2007;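 also: yeast cells grown in 1536-well plates; yeast grown about 18 h at 30C before absorbance read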
# The depositor's hits bear a star; / = no result shown. Most compounds without a hit are left out; they make up all but 12% or so of the library. Rule as the data show it, unless noted: active = inhibition above about 30%; inactive = the rest.
SMILES,PLAP activator,DAT uptake mod,PostGolgi ctrl,Cav32 inh,D1 allo mod,PostGolgi yeast
Cc1nc2cc(NC(=O)COc3ccc(C#N)cc3)ccc2n1-c1ccccc1,1,-7.88*,6.4,1.17,-1.05,7.9
Cc1ccc(CC2(O)CC(C)N(C)CC2C)c(C)c1 (stereo not drawn),0.9,0.708,-0.9,-0.122,-0.0468,3.9
O=S(=O)(Nc1nc2ccccc2nc1Nc1ccc2c(c1)OCCO2)c1cccs1,1.5,-0.282,18.6,-3.76*,-1.28,-1.3
CCC(C)(C(=O)NC1CCCCC1)N(Cc1ccco1)C(=O)c1ccccn1 (stereo not drawn),1,-0.371,2.1,-1.01,/,16.3
Clc1cccc(-c2nc(-c3ccccn3)no2)c1,1,-0.0966,11.9,0.0211,-6.91*,-4.3
O=C(CSc1nc2ccccc2o1)Nc1cc(C(F)(F)F)ccc1N1CCOCC1,0.9,-0.0609,33.8*,-1.43,/,-6.8
Cc1cc(NC(=O)C2CCN(S(=O)(=O)c3cnc[nH]3)CC2)ccc1Br,1.3,-1.53,-1.3,1.03,-0.944,1.6
CCc1ccc(-c2cc(C(=O)Nc3c(C)n(C)n(-c4ccccc4)c3=O)c3ccccc3n2)s1,1.3,0.771,21.1,-4.28*,/,-5.8
CCC(C(=O)NCc1ccco1)N(C(=O)CNS(=O)(=O)c1ccc(C)cc1)c1ccccc1OC (stereo not drawn),1.4,1.08,0.8,-3.52*,-0.893,-8.7
CCOC(=O)c1c(NC(=O)CSc2nnc(CNc3ccc(Cl)cc3)o2)sc(C)c1C,/,-0.461,/,-1.44,/,/
COc1ccc(C(c2nnnn2Cc2ccc(F)cc2)N2CCN(c3ccccc3)CC2)cc1 (stereo not drawn),1.4,0.14,36.7*,-5.78*,0.0233,7.3
O=C(NCCc1cccs1)C12CN(Cc3ccccc3)CC1C(c1cccc([N+](=O)[O-])c1)=NO2 (stereo not drawn),1.5,0.745,-2.6,-2.3,/,-8.3
COc1ccc(-c2c(C#N)c(N)nc3c2CCc2ccccc2-3)cc1OC,1.5,0.832,43.8*,-3.29,/,-0.7
COc1ccc(C(=O)Nc2nc3ccccc3[nH]2)cc1S(=O)(=O)N1CCCC1,2*,-1.58,6.6,0.706,/,2.2
COc1cc2cc(CN(Cc3nnnn3Cc3ccco3)C3CCCCC3)c(=O)[nH]c2cc1OC,1.8,3*,8.0,1.19,2.53,-0.5
CC(C)C(c1nnnn1C1CCCCC1)N1CCN(c2ncccn2)CC1 (stereo not drawn),1.4,0.541,82.5*,0.907,-0.606,51.5*
COc1ccc(Cn2nnnc2CN(Cc2cc3ccc(C)cc3[nH]c2=O)C2CCCC2)cc1,0.9,0.809,14.6,-0.0448,0.317,-4.3
O=c1cc(N2CCCCC2)c(-c2ccccc2)nn1Cc1cccc(Cl)c1,0.9,-0.726,31.0*,-0.122,/,-4.2
Cc1cccc(-c2c3c(=O)n(C)c(=O)n(C)c3cn2C(C)(C)C)c1,1.2,0.888,3.5,1.28,1.65,0.9
O=C1Nc2ccccc2C12Nc1ccccc1-c1nc3ccccc3n12 (stereo not drawn),/,0.516,-3.6,-4.8*,1.45,-3.6
Cc1cc(C)n(-c2c(F)c(F)c(CO)c(F)c2F)n1,1,-0.428,-0.1,0.792,/,0.0
COC(=O)c1ccc(Oc2c(C(F)(F)F)oc3c(CN4CCN(C)CC4)c(O)ccc3c2=O)cc1,1.5,0.0286,34.6*,0.608,/,-3.5
CCc1cccc(CC)c1NC(=O)CN1CCN(c2ccccc2)CC1,1.9,-0.692,22.8,-0.872,-0.355,-1.9
CCC(CC)C(=O)Nc1cc(C)cc(C)c1,1.1,-0.181,2.6,0.166,-0.011,3.9
Cc1cc(C)nc(SCC(=O)NCc2ccco2)n1,1.5,-0.804,8.4,/,-0.109,-11.5
Cc1cc(NC(=O)C2CCCCC2)n(-c2nc3ccccc3[nH]2)n1,1.1,-0.314,12.2,-0.38,/,1.4
Cc1ccc(-n2c(-c3ccc(Br)cc3)c[n+]3c2CCc2ccc4cccnc4c2-3)cc1,0.9,-0.574,49.6*,-1.64,/,10.9

# High-throughput results from PubChem.
